# Where “and” joins values, the source holds several entries; their conditions need not be identical. Equal values may be shown once. Inconclusive results are not listed. A call without a number means that no potency is given here. The source holds several records for some structures; these can differ, active in one and inactive in another. Calls of active or inactive are those of the source. Unless noted, calls follow the shape of the dose curve; as a rule, active = well fitted curve in the direction sought with a large enough effect in the repeat runs; inconclusive = weak or mixed curves; inactive = no such curve, though single readings can be large; an effect the other way counts as inactive or inconclusive.
# Tests used:
# [1] = qHTS assay to test for compound auto fluorescence at 535 nm (green) in HEK293 cells (AID 720680)
# [2] = qHTS assay to test for compound auto fluorescence at 460 nm (blue) in HEK293 cell free culture (AID 720681)
# Summary of the method: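 Compounds were added to cell-free DMEM with 10% FBS and fluorescence read directly. The blue channel used 405 nm excitation and 460 nm emission, with triamterene as the reference fluorophore.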
# [3] = qHTS assay to test for compound auto fluorescence at 535 nm (green) in HEK293 cell free culture (AID 720682)
# Summary of the method: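 Green-channel intensity (Ex/Em 485/535 nm) was recorded from compound-treated wells containing only DMEM with 10% FBS. Fluorescein provided the equivalency standard.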
# [4] = qHTS assay to test for compound auto fluorescence at 590 nm (red) in HEK293 cell free culture (AID 720683)
# Summary of the method: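 Cell-free wells of DMEM with 10% FBS received compound, and intrinsic fluorescence was read at excitation/emission 540/590 nm. Values expressed as equivalence to Rose Bengal sodium.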
# [5] = qHTS assay to test for compound auto fluorescence at 590 nm (red) in HepG2 cell free culture (AID 720684)
# Summary of the method: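 Rose Bengal sodium served as the reference for red signal. Test compounds were dispensed into serum-containing MEM (10% FBS) without cells, and plates were read at 540/590 nm.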
# [6] = qHTS assay to test for compound auto fluorescence at 460 nm (blue) in HepG2 cell free culture (AID 720685)
# Summary of the method: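 Cell-free plates of MEM plus 10% FBS received 23 nL compound or DMSO vehicle; blue-channel (405/460 nm) intensity scored against triamterene as reference fluorophore.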
# [7] = qHTS assay to test for compound auto fluorescence at 535 nm (green) in HepG2 cell free culture (AID 720686)
# [8] = qHTS assay to test for compound auto fluorescence at 460 nm (blue) in HepG2 cells (AID 720687)
# Summary of the method: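 HepG2 cells in MEM with 10% FBS, attached overnight at 37 C, were exposed to compound or DMSO for 1 hr at 37 C, 5% CO2. Blue fluorescence was read at 405/460 nm, with triamterene as reference fluorophore.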
# [9] = biological target: Glucocorticoid receptor (Homo sapiens) (UniProt P04150); assay: qHTS assay to identify small molecule antagonists of the glucocorticoid receptor (GR) signaling pathway (AID 720692; active = well fitted inhibition curve with a large enough effect in the signal ratio in the repeat runs, not every such curve was filed as active; the % refers to the signal ratio; also: potency is read from the fitted curve at half-maximal effect)
# Chain of Glucocorticoid receptor (Homo sapiens) (P04150 whole entry, looked up): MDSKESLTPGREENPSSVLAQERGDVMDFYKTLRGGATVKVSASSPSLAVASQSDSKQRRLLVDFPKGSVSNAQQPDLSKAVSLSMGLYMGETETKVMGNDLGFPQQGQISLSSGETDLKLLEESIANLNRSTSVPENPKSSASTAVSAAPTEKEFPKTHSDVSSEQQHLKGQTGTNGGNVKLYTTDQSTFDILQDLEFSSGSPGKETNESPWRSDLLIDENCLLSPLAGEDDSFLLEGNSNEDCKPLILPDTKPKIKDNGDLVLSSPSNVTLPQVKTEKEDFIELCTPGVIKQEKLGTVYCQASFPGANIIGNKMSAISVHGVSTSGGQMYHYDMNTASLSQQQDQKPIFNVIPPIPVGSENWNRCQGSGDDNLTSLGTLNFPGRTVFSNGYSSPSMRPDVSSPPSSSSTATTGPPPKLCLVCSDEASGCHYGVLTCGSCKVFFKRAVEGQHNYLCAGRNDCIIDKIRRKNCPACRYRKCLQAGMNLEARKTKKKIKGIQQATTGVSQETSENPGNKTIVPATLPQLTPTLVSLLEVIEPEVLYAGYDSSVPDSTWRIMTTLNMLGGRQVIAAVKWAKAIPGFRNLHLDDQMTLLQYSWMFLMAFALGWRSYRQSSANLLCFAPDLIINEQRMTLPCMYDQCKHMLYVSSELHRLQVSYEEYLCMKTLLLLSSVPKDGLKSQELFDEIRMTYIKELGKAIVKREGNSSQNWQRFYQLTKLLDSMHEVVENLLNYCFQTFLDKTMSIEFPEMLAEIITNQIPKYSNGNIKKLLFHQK
# Summary of the method: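 Read-out: beta-lactamase FRET substrate fluorescence, 2 h at room temperature, in HeLa cells stably carrying a GRE-driven bla reporter. Compounds were co-incubated with 5 nM dexamethasone agonist (final) for 18 h at 37 C.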
# [10] = qHTS assay to identify small molecule antagonists of the glucocorticoid receptor (GR) signaling pathway - cell viability counter screen (AID 720693); also: nearly all actives have a fitted effect of over 55% in size; also: potency is read from the fitted curve at half-maximal effect
# [11] = qHTS assay to identify small molecule antagonists of the androgen receptor (AR) signaling pathway - cell viability counter screen (AID 743033; also: nearly all actives have a fitted effect of over 45% in size; also: potency is read from the fitted curve at half-maximal effect)
# [12] = qHTS assay to identify small molecule antagonists of the androgen receptor (AR) signaling pathway using the MDA cell line - cell viability counter screen (AID 743041; also: nearly all actives have a fitted effect of over 45% in size; also: potency is read from the fitted curve at half-maximal effect)
# Summary of the method: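 Cytotoxicity counter screen: MDA-kb2 AR-luc cells, compound + R1881, 16 h, 37C, 0% CO2; CellTiter-Fluor added at 15.5 h, fluorescence read after 30 min.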
# [13] = biological target: Androgen receptor (Homo sapiens) (UniProt P10275); assay: qHTS assay to identify small molecule antagonists of the androgen receptor (AR) signaling pathway using the MDA cell line (AID 743042; also: nearly all actives have a fitted effect of over 55% in size; also: potency is read from the fitted curve at half-maximal effect)
# Chain of Androgen receptor (Homo sapiens) (P10275 whole entry, looked up): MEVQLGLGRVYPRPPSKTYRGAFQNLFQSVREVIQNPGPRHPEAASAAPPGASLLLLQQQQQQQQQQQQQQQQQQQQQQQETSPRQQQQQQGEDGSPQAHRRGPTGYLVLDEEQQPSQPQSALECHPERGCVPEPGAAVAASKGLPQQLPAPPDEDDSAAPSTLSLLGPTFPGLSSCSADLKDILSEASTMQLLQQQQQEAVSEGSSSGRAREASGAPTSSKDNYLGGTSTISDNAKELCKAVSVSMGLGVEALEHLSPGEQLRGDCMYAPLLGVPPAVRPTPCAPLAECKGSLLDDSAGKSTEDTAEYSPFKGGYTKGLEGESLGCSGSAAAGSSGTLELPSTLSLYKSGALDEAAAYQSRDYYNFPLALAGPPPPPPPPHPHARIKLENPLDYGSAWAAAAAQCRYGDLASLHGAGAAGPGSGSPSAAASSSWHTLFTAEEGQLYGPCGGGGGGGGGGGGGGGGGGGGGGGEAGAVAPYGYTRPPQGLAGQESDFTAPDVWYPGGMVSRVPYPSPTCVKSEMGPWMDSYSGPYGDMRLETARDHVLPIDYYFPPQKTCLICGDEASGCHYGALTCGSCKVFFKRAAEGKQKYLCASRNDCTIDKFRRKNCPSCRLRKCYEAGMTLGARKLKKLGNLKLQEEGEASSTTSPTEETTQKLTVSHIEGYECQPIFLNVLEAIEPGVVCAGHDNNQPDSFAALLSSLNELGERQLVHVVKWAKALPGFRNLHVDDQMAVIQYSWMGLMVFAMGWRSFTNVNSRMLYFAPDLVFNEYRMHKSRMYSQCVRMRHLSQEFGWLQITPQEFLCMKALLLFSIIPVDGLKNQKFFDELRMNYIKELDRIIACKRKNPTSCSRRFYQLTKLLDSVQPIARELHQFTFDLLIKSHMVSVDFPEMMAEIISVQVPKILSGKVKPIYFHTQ
# Summary of the method: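 MDA-kb2 breast carcinoma cells carrying MMTV-luciferase (AR/GR responsive) were co-treated with compounds and the agonist R1881 for 16 h at 37C. Inhibition read as ONE-Glo luminescence; CellTiter-Fluor fluorescence measured in parallel for cytotoxicity.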
# [14] = qHTS assay to identify small molecule antagonists of the thyroid receptor (TR) signaling pathway - cell viability counter screen (AID 743064); also: nearly all actives have a fitted effect of over 50% in size; also: potency is read from the fitted curve at half-maximal effect
# Summary of the method: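 In rat pituitary GH3.TRE-Luc reporter cells co-exposed to compound and 1 nM T3 for 23.5 h, cytotoxicity was assessed with CellTiter-Fluor in the same wells, read by fluorescence.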
# [15] = qHTS assay for identifying genotoxic compounds that show differential cytotoxicity against isogenic chicken DT40 cell lines with known DNA damage response pathways - wild type cell line (AID 743012); also: potency is read from the fitted curve at half-maximal effect; nearly all actives have a fitted effect of over 60% in size
# Summary of the method: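 CellTiter-Glo luminescence readout of viability in wild type DT40 cells after 40 h compound exposure at 37 C/5% CO2; 300 cells/well; reagent incubated 30 min at room temperature before reading.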
# [16] = qHTS assay for identifying genotoxic compounds that show differential cytotoxicity against isogenic chicken DT40 cell lines with known DNA damage response pathways - Rev3 mutant cell line (AID 743014); also: potency is read from the fitted curve at half-maximal effect; nearly all actives have a fitted effect of over 55% in size
# [17] = qHTS assay for identifying genotoxic compounds that show differential cytotoxicity against isogenic chicken DT40 cell lines with known DNA damage response pathways - Rad54/Ku70 mutant cell line (AID 743015); also: potency is read from the fitted curve at half-maximal effect; nearly all actives have a fitted effect of over 60% in size
# [18] = biological target: Androgen receptor (Homo sapiens) (UniProt P10275); assay: qHTS assay to identify small molecule agonists of the androgen receptor (AR) signaling pathway using the MDA cell line (AID 743040; also: nearly all actives have a fitted effect of over 20% in size)
# Summary of the method: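 Luciferase read-out, ONE-Glo, 30 min RT. Cells: MDA-kb2 AR-luc, MMTV promoter with AR and GR response elements. Compound exposure 16 h, 37C, 0% CO2, after 5 h pre-incubation. qHTS agonist mode.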
# [19] = biological target: Androgen receptor (Homo sapiens) (UniProt P10275); assay: qHTS assay to identify small molecule antagonists of the androgen receptor (AR) signaling pathway (AID 743035; active = well fitted inhibition curve with a large enough effect in the signal ratio in the repeat runs, not every such curve was filed as active; the % refers to the signal ratio; also: potency is read from the fitted curve at half-maximal effect)
# Summary of the method: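 AR-bla HEK293 reporter cells; 4 h settle at 37C/5% CO2; compound + R1881 agonist, 16 h at 37C; LiveBLAzer B/G FRET substrate 2 h RT; fluorescence intensity read. qHTS format.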
compound,measurement,setting,value
O=C(O)Cc1ccc(OCCNC[C@H](O)c2ccccc2)cc1,Potency,[1],inactive
same,Potency,[2],inactive
same,Potency,[3],inactive
same,Potency,[4],inactive
same,Potency,[5],inactive
same,Potency,[6],inactive
same,Potency,[7],inactive
same,Potency,[8],inactive
same,Potency,[9],inactive
same,Potency,[10],inactive
same,Potency,[11],inactive
same,Potency,[12],inactive
same,Potency,[13],inactive
same,Potency,[14],inactive
CCN=C1C=CC(=C(c2ccc(N(CC)CC)cc2)c2ccc(N(CC)CC)cc2)c2ccccc21,Potency,[1],inactive
same,Potency,[2],inactive
same,Potency,[3],inactive
same,Potency,[4],inactive
same,Potency,[5],inactive
same,Potency,[6],inactive
same,Potency,[7],inactive
same,Potency,[8],inactive
same,Potency,[10],24.4 µM (active)
same,Potency,[15],0.0192 µM (active)
same,Potency,[16],0.0305 µM (active)
same,Potency,[17],0.0192 µM (active)
same,Potency,[11],0.0434 µM (active)
same,Potency,[12],0.121 µM (active)
same,Potency,[13],0.043 µM (active)
same,Potency,[14],0.542 µM (active)
O=C1c2c(O)ccc([N+](=O)[O-])c2C(=O)c2c([N+](=O)[O-])ccc(O)c21,Potency,[1],inactive
same,Potency,[2],inactive
same,Potency,[3],inactive
same,Potency,[4],inactive
same,Potency,[5],inactive
same,Potency,[6],inactive
same,Potency,[7],inactive
same,Potency,[8],inactive
same,Potency,[10],8.63 µM (active)
same,Potency,[15],13.6 µM (active)
same,Potency,[16],6.8 µM (active)
same,Potency,[17],5.4 µM (active)
same,Potency,[11],6.85 µM (active)
same,Potency,[12],21.5 µM (active)
same,Potency,[14],6.8 µM (active)
COCC(=O)O[C@]1(CCN(C)CCCc2nc3ccccc3[nH]2)CCc2cc(F)ccc2[C@@H]1C(C)C,Potency,[1],inactive
same,Potency,[2],inactive
same,Potency,[3],inactive
same,Potency,[4],inactive
same,Potency,[5],inactive
same,Potency,[6],inactive
same,Potency,[7],inactive
same,Potency,[8],inactive
same,Potency,[10],10.7 µM (active)
same,Potency,[15],2.37 µM (active)
same,Potency,[16],4.22 µM (active)
same,Potency,[17],4.73 µM (active)
same,Potency,[11],10.7 µM (active)
same,Potency,[18],inactive
same,Potency,[12],9.44 µM (active)
same,Potency,[13],7.5 µM (active)
same,Potency,[14],1.5 µM (active)
CNC(=O)c1cc(Oc2ccc(NC(=O)Nc3ccc(Cl)c(C(F)(F)F)c3)cc2)ccn1,Potency,[1],inactive
same,Potency,[2],inactive
same,Potency,[3],inactive
same,Potency,[4],inactive
same,Potency,[5],inactive
same,Potency,[6],inactive
same,Potency,[7],inactive
same,Potency,[8],inactive
same,Potency,[10],19 µM (active)
same,Potency,[15],4.73 µM (active)
same,Potency,[16],5.31 µM (active)
same,Potency,[17],5.31 µM (active)
same,Potency,[11],16.9 µM (active)
same,Potency,[12],16.8 µM (active)
same,Potency,[14],9.44 µM (active)
C[C@]12CC[C@H]3C(=CCc4cc(O)ccc43)[C@@H]1CCC2=O,Potency,[1],inactive
same,Potency,[2],inactive
same,Potency,[3],inactive
same,Potency,[4],inactive
same,Potency,[5],inactive
same,Potency,[6],inactive
same,Potency,[7],inactive
same,Potency,[8],inactive
same,Potency,[9],11 µM (active)
same,Potency,[10],inactive
same,Potency,[16],54.5 µM (active)
same,Potency,[17],48.6 µM (active)
same,Potency,[13],27.3 µM (active)
CCCCCCCCCCOCC(O)CN (configuration not stated),Potency,[1],inactive
same,Potency,[2],inactive
same,Potency,[3],inactive
same,Potency,[4],inactive
same,Potency,[5],inactive
same,Potency,[6],inactive
same,Potency,[7],inactive
same,Potency,[8],inactive
same,Potency,[9],26.8 µM (active)
same,Potency,[15],4.73 µM (active)
same,Potency,[16],6.68 µM (active)
same,Potency,[17],7.5 µM (active)
same,Potency,[11],inactive
same,Potency,[14],5.96 µM (active)
CCCCNc1c(C(=O)OCC)c(C)nc2c1cnn2CC,Potency,[1],inactive
same,Potency,[2],inactive
same,Potency,[3],inactive
same,Potency,[4],inactive
same,Potency,[5],inactive
same,Potency,[6],inactive
same,Potency,[7],inactive
same,Potency,[8],inactive
same,Potency,[9],inactive
same,Potency,[15],21.1 µM (active)
same,Potency,[16],23.7 µM (active)
same,Potency,[17],26.6 µM (active)
same,Potency,[11],inactive
same,Potency,[12],inactive
C1CC(COCC2CO2)CCC1COCC1CO1 (configuration not stated),Potency,[1],inactive
same,Potency,[2],inactive
same,Potency,[3],inactive
same,Potency,[4],inactive
same,Potency,[5],inactive
same,Potency,[6],inactive
same,Potency,[7],inactive
same,Potency,[8],inactive
same,Potency,[10],inactive
same,Potency,[15],30.6 µM (active)
same,Potency,[16],6.86 µM (active)
same,Potency,[17],19.3 µM (active)
same,Potency,[11],inactive
same,Potency,[12],inactive
CCCSS/C(CCO)=C(\C)N(C=O)Cc1cnc(C)nc1N,Potency,[1],inactive
same,Potency,[2],inactive
same,Potency,[3],inactive
same,Potency,[4],inactive
same,Potency,[5],inactive
same,Potency,[6],inactive
same,Potency,[7],inactive
same,Potency,[8],inactive
same,Potency,[10],inactive
same,Potency,[15],5.31 µM (active)
same,Potency,[16],8.41 µM (active)
same,Potency,[17],13.3 µM (active)
same,Potency,[11],inactive
same,Potency,[12],inactive
same,Potency,[14],26.6 µM (active)
CC1=C(/C=C/C(C)=C/C=C/C(C)=C/C(=O)Nc2ccc(O)cc2)C(C)(C)CCC1,Potency,[1],inactive
same,Potency,[2],inactive
same,Potency,[3],inactive
same,Potency,[4],inactive
same,Potency,[5],inactive
same,Potency,[6],inactive
same,Potency,[7],inactive
same,Potency,[8],inactive
same,Potency,[10],44.8 µM (active)
same,Potency,[15],9.44 µM (active) and 22.2 µM (active)
same,Potency,[16],13.3 µM (active) and 9.94 µM (active)
same,Potency,[17],9.44 µM (active) and 9.94 µM (active)
same,Potency,[11],inactive and 44.8 µM (active)
same,Potency,[19],23.9 µM (active) and 14.2 µM (active)
same,Potency,[18],inactive
same,Potency,[12],23.7 µM (active) and 44.4 µM (active)
same,Potency,[13],29.8 µM (active) and 28 µM (active)
same,Potency,[14],6.68 µM (active) and 8.85 µM (active)
NCCCC(O)(P(=O)(O)O)P(=O)(O)O,Potency,[1],inactive
same,Potency,[2],inactive
same,Potency,[3],inactive
same,Potency,[4],inactive
same,Potency,[5],inactive
same,Potency,[6],inactive
same,Potency,[7],inactive
same,Potency,[8],inactive
same,Potency,[9],inactive
same,Potency,[10],inactive
same,Potency,[11],inactive
same,Potency,[12],inactive
same,Potency,[14],inactive
CCCN(CCc1cccs1)[C@H]1CCc2c(O)cccc2C1,Potency,[1],inactive
same,Potency,[2],inactive
same,Potency,[3],inactive
same,Potency,[4],inactive
same,Potency,[5],inactive
same,Potency,[6],inactive
same,Potency,[7],inactive
same,Potency,[8],inactive
same,Potency,[9],inactive
same,Potency,[15],18.8 µM (active)
same,Potency,[16],26.6 µM (active)
same,Potency,[17],23.7 µM (active)
same,Potency,[11],inactive
same,Potency,[12],inactive
same,Potency,[13],inactive
S=C(SSSSSSC(=S)N1CCCCC1)N1CCCCC1,"fluorescence, % of fluorescein",[1],-0.141% [at 18.6 µM] (inactive)
same,"fluorescence, % of fluorescent control",[2],-0.263% [at 18.6 µM] (inactive)
same,activity change,[3],"-0.0539% [at 18.6 µM, stronger effect = higher value] (inactive)"
same,"fluorescence, % of fluorescent control",[4],0.0303% [at 18.6 µM] (inactive)
same,"fluorescence, % of Rose Bengal",[5],-0.0342% [at 18.6 µM] (inactive)
same,"fluorescence, % of fluorescent control",[6],-0.225% [at 18.6 µM] (inactive)
same,"fluorescence, % of fluorescein control",[7],-0.0879% [at 18.6 µM] (inactive)
same,"fluorescence, % of fluorescent control",[8],0.0837% [at 18.6 µM] (inactive)
same,Potency,[10],inactive
same,Potency,[15],0.674 µM (active)
same,Potency,[16],0.425 µM (active)
same,Potency,[17],0.674 µM (active)
same,Potency,[11],0.68 µM (active)
same,Potency,[12],1.51 µM (active)

# — PubChem BioAssay (Tox21)
